This passage reports Percent Effect results from ChEMBL document CHEMBL3988442, “University of Dundee, Small-Polar-MMV Screening Library” (2021).

For assay [1], the target named is T1, Aspartate--tRNA(Asp/Asn) ligase (Mycobacterium tuberculosis (strain ATCC 25618 / H37Rv)) (UniProt P9WFW3). Note: in the data most compounds retested in dose-response had high values.
T1 sequence (whole entry): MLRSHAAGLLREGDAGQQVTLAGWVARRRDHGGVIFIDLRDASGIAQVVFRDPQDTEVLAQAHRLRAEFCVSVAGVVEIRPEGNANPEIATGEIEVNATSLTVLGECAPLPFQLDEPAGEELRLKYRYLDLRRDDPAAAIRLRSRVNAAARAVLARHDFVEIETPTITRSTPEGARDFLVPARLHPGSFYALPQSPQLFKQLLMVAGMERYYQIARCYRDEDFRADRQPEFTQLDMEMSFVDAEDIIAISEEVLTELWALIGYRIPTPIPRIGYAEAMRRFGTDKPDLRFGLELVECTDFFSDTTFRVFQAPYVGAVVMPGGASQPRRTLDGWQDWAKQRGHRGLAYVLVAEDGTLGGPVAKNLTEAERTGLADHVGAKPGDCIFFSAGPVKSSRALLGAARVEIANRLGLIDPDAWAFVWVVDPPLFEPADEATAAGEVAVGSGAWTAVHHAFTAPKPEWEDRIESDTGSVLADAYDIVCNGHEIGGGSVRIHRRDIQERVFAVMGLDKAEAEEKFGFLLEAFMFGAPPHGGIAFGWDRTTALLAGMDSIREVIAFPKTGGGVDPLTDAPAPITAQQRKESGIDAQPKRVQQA
The experiment in a line: Assay for Asp RNA synthetase-1 from Mycobacterium tuberculosis. It is filed as functional. Further details: scale not given: direction of the effect not stated beside the values. The settings on record: 30 µM.

Assay [2] deals with Shiga toxin 2 (Escherichia coli O157:H7) (UniProt P09385+P09386). As to the kind of experiment: E. coli 0.157:H7 Shiga Toxin SOP - stx2 screening assay. It is filed as functional. Further details: scale not given: direction of the effect not stated beside the values. The settings on record: 30 µM.

As for `CCCNCc1cc2c(C)cc(C)cc2n2c(=O)n(C)nc12`, the Percent Effect is -5.73% in assay [1] and -11.4% in assay [2].

In the case of `COc1ccc(C(=O)N2C[C@@H](C(=O)O)[C@H](c3ccccc3C)C2)c(O)c1`, the Percent Effect in assay [1] worked out at 8.11%; in assay [2], 0.95%.

On to `Cc1cnc(CN(C)C2CCN(CCc3cnn(C)c3)C2)o1` (centres undefined), for which the Percent Effect in assay [1] is -2.22%; in assay [2], 9.7%.

On to `CCC(C)NC(=O)Cc1c(C)nc2c(c1C)c(=O)[nH]n2C` (centres undefined), for which the Percent Effect in assay [1] was 5.44%; in assay [2] it was -28.6%.

For `CCOc1ccccc1-c1noc(CN(C)Cc2cnn(C)c2)n1`, the Percent Effect is 2.13% in assay [1] and -14% in assay [2].

As for `CCO[C@H]1CO[C@@]2(CCCN(S(=O)(=O)c3ccccc3)C2)C1`, the values for the Percent Effect in assay [1] and in assay [2] were 4.62% and -21.7%, respectively.

With `COc1cc(C)nc(N2CCN(C(=O)c3ccc(Cl)o3)CC2)n1`, the Percent Effect is 0.508% in assay [1] and 20% in assay [2].

Regarding `Cc1cnn(C2CCCN(C(=O)CCCNc3ncccn3)C2)c1` (centres undefined), the Percent Effect was 1.18% in assay [1] and 20.6% in assay [2].

With `CN(Cc1cnn(-c2ccccc2)n1)CC1CCCN1c1cccnn1` (centres undefined), the Percent Effect stood at 1.85% in assay [1] and 16% in assay [2].

For the compound `Cc1nc(C2CCN(C(=O)c3cccnc3)CC2)c2sccn12`, the Percent Effect in assay [1] was 2.04%; in assay [2] it was -14.1%.

Consider `CCOC1CCCN(C(=O)NCCc2ccn(-c3ccccc3)n2)C1` (centres undefined), for which the Percent Effect amounted to 0.577% in assay [1] and 12.9% in assay [2].

For the compound `CC(C)C(=O)N1CCN(C(=O)c2cscn2)[C@H]2CS(=O)(=O)C[C@H]21`, the Percent Effect in assay [1] was -8.33%; in assay [2], -5.71%.

In the case of `CCOc1nnc(CN(C)C2CCCN(c3cccnn3)C2)s1` (centres undefined), the Percent Effect in assay [1] is 3.86%; in assay [2], -25.9%.

For `CN1CCN(CCCNC(=O)c2cc(Cl)c3c(c2)OCO3)CC1`, the Percent Effect in assay [1] is -5.91%; in assay [2], -42.5%.

For `CCCOc1ccc(CNC2CCCc3c2cnn3CC)cc1OC` (centres undefined), the figures for the Percent Effect in assay [1] and in assay [2] were -1.51% and -22.9%, respectively.

Regarding `Cn1cc(C(=O)NC2CCN(C(=O)NCC3CCSCC3)CC2)cn1`, the Percent Effect in assay [1] was 3.16%; in assay [2], -2.79%.

In the case of `CC(NC(=O)NCc1cc[nH]n1)c1ccc2c(c1)CCC(=O)N2` (centres undefined), the figures for the Percent Effect in assay [1] and in assay [2] were -1.15% and -11.9%, respectively.

As for `c1ccc2oc(CCCN3CCOC(Cn4cccn4)C3)nc2c1` (centres undefined), the Percent Effect in assay [1] was 0.605%; in assay [2], -3.52%.

For `CCN(Cc1ccc2c(c1)OCO2)C(=O)NC(C)Cn1cccn1` (centres undefined), the results for the Percent Effect in assay [1] and in assay [2] were -0.819% and -12.4%, respectively.

Consider `CC(C1CC1)N(C)C(=O)c1cnc(-c2ccc3c(c2)OCO3)s1` (centres undefined), for which the Percent Effect is 3.36% in assay [1] and -42.7% in assay [2].

Regarding `CN(Cc1ccc(C#N)cc1)Cc1noc(C(C)(C)C)n1`, the Percent Effect in assay [1] was -2.67%; in assay [2] it was -19%.

`O=C(c1n[nH]c2c1CCN(Cc1nccs1)C2)N1CCCC1`: the Percent Effect was -0.578% in assay [1] and -3.88% in assay [2].

`CNS(=O)(=O)c1ccc(C(=O)N2CCCC2Cc2ccccc2)o1` (centres undefined): the figures for the Percent Effect in assay [1] and in assay [2] were -3.06% and 18.2%, respectively.

`COc1c(CNC(c2ccc(F)cc2)c2nccn2C)c(C)nn1C` (centres undefined): the Percent Effect in assay [1] was -6.01%; in assay [2], -17.1%.

With `Cc1nc(CCNC(=O)N2CCC(Cc3cnn(C)c3)C2)cs1` (centres undefined), the Percent Effect in assay [1] was -5.21%; in assay [2], -13.9%.

Take `Cc1cn2c(n1)CCC(NC(=O)c1ccc(CS(C)(=O)=O)cc1)C2` (centres undefined): the Percent Effect in assay [1] was -0.233%; in assay [2], -16.5%.

For `CCc1noc(C(C)N(C)CC(=O)Nc2c(C)cccc2C)n1` (centres undefined), the Percent Effect in assay [1] was -10.4%; in assay [2] it was 10.3%.

For `COc1cccc(OCCNC(=O)CN2CCN(C)CC2C)c1` (centres undefined), the figures for the Percent Effect in assay [1] and in assay [2] were -3.03% and -14.9%, respectively.

On to `COc1ccc(C2CCCN2C(=O)c2csc(NC(C)=O)n2)cc1` (centres undefined), for which the figures for the Percent Effect in assay [1] and in assay [2] were 0.516% and -30.4%, respectively.

Take `Cc1nn(C)c2cnn(CC(=O)NCCc3ccccc3)c12`: the Percent Effect in assay [1] is -1.83%; in assay [2], -33.3%.

Regarding `CCc1nnc2n1CC(CNCc1ccncc1)CC2` (centres undefined), the results for the Percent Effect in assay [1] and in assay [2] were -3.51% and -13.5%, respectively.

Take `O=C(Cc1ccc(O)c(Cl)c1)N1CCCCC1CCn1cccn1` (centres undefined): the Percent Effect in assay [1] is -0.725%; in assay [2], -11.4%.

Regarding `COc1c(C)cnc(CN2CCC(N(C)C(C)C(N)=O)CC2)c1C` (centres undefined), the values for the Percent Effect in assay [1] and in assay [2] were -3.49% and -5%, respectively.

For `O=C(c1ccnnc1)N1C[C@H]2CCC[C@@]2(COCC2CCOCC2)C1`, the figures for the Percent Effect in assay [1] and in assay [2] were 3.07% and -0.366%, respectively.

On to `COc1ccnc(C(=O)N2CCCC(c3noc(C)n3)C2)c1` (centres undefined), for which the Percent Effect came to 0.885% in assay [1] and 1.38% in assay [2].

For the compound `CCN1CCN(c2ncc(-c3cc(C)no3)c(-c3ccc(C)s3)n2)CC1`, the results for the Percent Effect in assay [1] and in assay [2] were 2.72% and 2.82%, respectively.

Regarding `CN(C)CCN1CCO[C@H]2CN(Cc3cnn(C)c3)C[C@H]21`, the Percent Effect in assay [1] is -1.31%; in assay [2] it was -7.4%.
